The results in this text go back to PubChem BioAssay (NCATS).

“And” between values parts separate entries of the source, which are not always exact repeats. Equal entries are not always repeated. Records with an inconclusive call do not appear. Unmarked numbers belong to inactive results. The source made the active and inactive calls. Unless noted, the call rests on the fitted dose curve; in most records, active means well fitted curve in the direction sought with a large enough effect; inconclusive means small, poorly fitted or top-dose-only effect, or another doubt; inactive means no such curve, though single readings can be large; an effect the other way counts as inactive or inconclusive.

For experiment [1], the target named is Cellular tumor antigen p53 (Homo sapiens) (UniProt P04637). Kind of experiment: Primary qHTS for small molecule compounds that upregulate eGFP-tagged delta133p53alpha (in C-terminal) cells. (AID 2060324). Further: potency means the concentration at half of the fitted maximal effect. Put shortly: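 Doxycycline (100 ng/ml, 24 h) first induced the eGFP fusion in NCI-H358 C-terminal-tag cells. Washed-out cells then received titrated compounds for 24 h at 37 °C before paraformaldehyde fixation, Hoechst staining and cytometric GFP quantification.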
Chain of Cellular tumor antigen p53 (Homo sapiens) (P04637 whole entry, looked up, the tested form may be a part): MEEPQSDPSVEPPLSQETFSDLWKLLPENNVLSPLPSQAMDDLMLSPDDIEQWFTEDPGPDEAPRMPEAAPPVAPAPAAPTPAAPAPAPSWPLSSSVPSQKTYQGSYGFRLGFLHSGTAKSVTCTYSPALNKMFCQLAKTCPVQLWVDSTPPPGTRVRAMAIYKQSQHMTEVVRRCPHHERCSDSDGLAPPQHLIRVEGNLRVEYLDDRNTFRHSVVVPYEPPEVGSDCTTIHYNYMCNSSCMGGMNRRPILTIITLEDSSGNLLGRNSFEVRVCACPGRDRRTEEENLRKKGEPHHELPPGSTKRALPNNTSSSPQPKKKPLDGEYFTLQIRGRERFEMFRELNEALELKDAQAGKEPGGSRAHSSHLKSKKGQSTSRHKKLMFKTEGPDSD

Experiment [2] concerns the target Aldehyde dehydrogenase, mitochondrial (Homo sapiens) (UniProt P05091). Kind of experiment: qHTS for Inhibitors of the Aldehyde Dehydrogenase Family (ALDH2) Validation screens (AID 2061302; active means well fitted inhibition curve with a large enough effect; title and protocol of this record describe different tests; further: potency means the concentration at half of the fitted maximal effect).
Experiment [3] addresses Retinaldehyde dehydrogenase 3 (Homo sapiens) (UniProt P47895). Kind of experiment: qHTS for Inhibitors of the Aldehyde Dehydrogenase Family (ALDH1A3) Validation screen (AID 2061312). Further: on the % scale 0 is the no-effect control and ±100 the full control effect; nearly all actives have a fitted effect of over 45% in size.
In experiment [4] the target is Aldehyde dehydrogenase, mitochondrial (Homo sapiens) (UniProt P05091). The experiment in a line: qHTS for Inhibitors of the Aldehyde Dehydrogenase Family (ALDH2) Primary screen (AID 2061308). Further: nearly all actives have a fitted effect of over 55% in size. Further: potency means the concentration at half of the fitted maximal effect.
Experiment [5] concerns the target Retinaldehyde dehydrogenase 3 (Homo sapiens) (UniProt P47895). The experiment in a line: qHTS for Inhibitors of the Aldehyde Dehydrogenase Family (ALDH1A3) Primary screen (AID 2061315).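 Further: plate controls were DMSO vehicle for no effect and reference inhibitor for full effect.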
Experiment [6] is described as follows: BET inhibitor-based combinations targeting novel dependencies in MECOM-rearranged (r) AML: SET-2 cell line (AID 2202231). Further: nearly all actives have a fitted effect of over 35% in size. Further: potency means the concentration at half of the fitted maximal effect.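 On viability: plate controls were DMSO treated cells for no effect and wells without cells for full effect.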 The note with it: SET-2 AML cells viability, CellTiter-Glo luminescence, 48 h; viability: stronger effect = lower value, concentration not given here. Put shortly:
(§1)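 500 cells/well; 11-pt dose curve; 48 h, standard incubator; CellTiter-Glo luminescence after 15 min RT; DMSO/empty-well normalization; AUC plus Z-AUC (mean-centered within each line).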

A short description of experiment [7]: BET inhibitor-based combinations targeting novel dependencies in MECOM-rearranged (r) AML: OCI-AML3 cell line (AID 2202232). Further: nearly all actives have a fitted effect of over 35% in size. Further: potency means the concentration at half of the fitted maximal effect. The note with it: Potency: OCI-AML3 viability. Put shortly: as §1
A short description of experiment [8]: BET inhibitor-based combinations targeting novel dependencies in MECOM-rearranged (r) AML: MV-4-11 cell line (AID 2202233). Further: nearly all actives have a fitted effect of over 45% in size. Further: potency means the concentration at half of the fitted maximal effect. Put shortly:
(§2)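 Cells were plated at 500 per well and exposed to each drug across an 11-point dose range for 48 hr at standard incubator conditions. Viability was read by CellTiter-Glo luminescence, and activity was expressed as AUC and per-cell-line Z-transformed AUC.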

Experiment [9] can be described thus: BET inhibitor-based combinations targeting novel dependencies in MECOM-rearranged (r) AML: HNT-34 cell line (AID 2202234). Further: nearly all actives have a fitted effect of over 35% in size. Further: potency means the concentration at half of the fitted maximal effect. Put shortly:
as §2

Experiment [10] is described as follows: BET inhibitor-based combinations targeting novel dependencies in MECOM-rearranged (r) AML: UCSD-AML1 cell line (AID 2202235). Further: nearly all actives have a fitted effect of over 40% in size. Further: potency means the concentration at half of the fitted maximal effect. Put shortly: as §2
A short description of experiment [11]: BET inhibitor-based combinations targeting novel dependencies in MECOM-rearranged (r) AML: AML-191 cell line (AID 2202236; further: nearly all actives have a fitted effect of over 35% in size; further: potency means the concentration at half of the fitted maximal effect). Put shortly:
as §1

Experiment [12] in a line: BET inhibitor-based combinations targeting novel dependencies in MECOM-rearranged (r) AML: AML-194 cell line (AID 2202237; further: nearly all actives have a fitted effect of over 40% in size; further: potency means the concentration at half of the fitted maximal effect). Put shortly: as §1
The target of experiment [13] is Aldehyde dehydrogenase, mitochondrial (Homo sapiens) (UniProt P05091). Kind of experiment: qHTS for Inhibitors of the Aldehyde Dehydrogenase Family (ALDH2) Confirmatory screens (AID 2061303; active means well fitted inhibition curve with a large enough effect; title and protocol of this record describe different tests; further: nearly all actives have a fitted effect of over 45% in size; further: potency means the concentration at half of the fitted maximal effect).
Experiment [14] in a line: qHTS for Inhibitors of the Aldehyde Dehydrogenase Family (ALDH1A2, ALDH1A3, ALDH2, ALDH3A1) (AID 2061307). Further: nearly all actives have a fitted effect of over 50% in size. On Potency: test system not described further here; potency means the concentration at half of the fitted maximal effect.
Experiment [15] deals with Retinaldehyde dehydrogenase 3 (Homo sapiens) (UniProt P47895). The experiment in a line: qHTS for Inhibitors of the Aldehyde Dehydrogenase Family (ALDH1A3) Confirmatory screens (AID 2061311). Further: nearly all actives have a fitted effect of over 60% in size. Further: potency means the concentration at half of the fitted maximal effect.
Experiment [16] has as its target Retinal dehydrogenase 2 (Homo sapiens) (UniProt O94788). Kind of experiment: qHTS for Inhibitors of the Aldehyde Dehydrogenase Family (ALDH1A2) Confirmation screens (AID 2061314). Further: nearly all actives have a fitted effect of over 65% in size. Further: potency means the concentration at half of the fitted maximal effect.
Experiment [17] has as its target Aldehyde dehydrogenase 1A1 (Homo sapiens) (UniProt P00352). The experiment in a line: qHTS for Inhibitors of the Aldehyde Dehydrogenase Family (ALDH1A1) Confirmatory screens (AID 2061316). Further: nearly all actives have a fitted effect of over 65% in size. Further: potency means the concentration at half of the fitted maximal effect.

For `Clc1ccc(N2CCN(Cc3c[nH]c4ncccc34)CC2)cc1`, the Potency entry in [1] and in experiment [2] was “inactive” throughout.

As to `Cc1cccc(C#Cc2ccccc2)n1`, the Potency result in experiment [1] and in [2] was “inactive” in each case.

Take `O=C1C(SCCO)=C(SCCO)C(=O)c2ccccc21`: the results for the Potency in experiment [1] and in experiment [2] were 8.49 µM (active) and 2.24 µM (active), respectively. In experiment [3], the Potency result is “inactive”.

As to `COc1cc(C(O)CO)ccc1OS(=O)(=O)O` (stereo not given), the Potency result in [1], in experiment [2] and in [3] was “inactive” throughout.

As to `CCC1(O)CC2CN(CCc3c([nH]c4ccccc34)[C@@](C(=O)OC)(c3cc4c(cc3OC)N(C=O)C3[C@]45CCN4CC=C[C@@](CC)([C@@H](OC(C)=O)[C@]3(O)C(=O)OC)[C@H]45)C2)C1` (stereo not given in full), the Potency result in experiment [1] and in experiment [2] was “inactive” in each case.

In the case of `CCc1c(C)[nH]c2c1C(=O)C(CN1CCOCC1)CC2` (stereo not given), the Potency entry in experiment [1] and in experiment [2] was “inactive” throughout.

As to `CCCc1nn(C)c2c(=O)[nH]c(-c3cc(S(=O)(=O)N4CCN(C)CC4)ccc3OCC)nc12`, the Potency entry in experiment [1], in [2], in [4], in experiment [3], in experiment [5] and in [7] was “inactive” in each case. The Potency result in experiment [8], in [9], in experiment [10] and in [11] was “inactive” in each case. Moreover, the viability in [6] is 114%.

As to `CC(C)(C)c1ccc(S(=O)(=O)/C=C/C#N)cc1`, the Potency in experiment [1] is 26.9 µM (active); in [2] it was 1.26 µM (active) and 708 nM (active).

In the case of `Cc1cc(C(C)(C)C)c(O)c(C)c1CC1=NCCN1`, the Potency result in experiment [1], in experiment [2], in [4], in experiment [3], in experiment [5] and in [8] was “inactive” in each case. Moreover, the Potency result in experiment [9], in experiment [10] and in experiment [12] was “inactive” in each case. In addition, the viability in experiment [6] was 118%.

In the case of `CCN1C(=O)C=CC1=O`, the Potency entry in experiment [1], in experiment [13], in experiment [14], in experiment [15], in [16] and in experiment [17] was “inactive” in each case. Also, the Potency in experiment [2] is 12.6 µM (active).

Regarding `CN[C@H](CC(=O)O)C(=O)O`, the Potency entry in experiment [1], in [2] and in [3] was “inactive” each time.

Consider `S=C(S)N1CCCC1`, for which the results for the Potency in experiment [1] and in [2] were 15.1 µM (active) and 3.16 µM (active), respectively.

On to `O=C(Nc1ccc2[nH]ncc2c1)C1CCC1`, for which the Potency entry in experiment [1], in experiment [2], in experiment [4], in experiment [3] and in experiment [5] was “inactive” each time.

In the case of `N[C@H](C(=O)O)[C@H](O)C(=O)O`, the Potency result in experiment [1], in [2], in experiment [13], in experiment [14], in experiment [15] and in experiment [17] was “inactive” throughout.

With `CCCN(CCC)CCc1cccc2c1CC(=O)N2`, the Potency result in experiment [1], in experiment [2] and in experiment [3] was “inactive” each time.

On to `C[N+]1(CCCCC[N+]2(C)CCCC2)CCCC1`, for which the Potency result in experiment [1] and in [2] was “inactive” each time.

With `COc1ccccc1N1CCN(CCCCNC(=O)c2ccc3ccccc3c2)CC1`, the Potency entry in experiment [1], in experiment [2] and in experiment [3] was “inactive” each time.

`O=C(c1ccc(Cl)cc1)N1CCN(c2ccc([N+](=O)[O-])c3ncccc23)CC1`: the Potency result in [1], in [2] and in experiment [3] was “inactive” each time.

As for `NO`, the Potency entry in experiment [1] and in [2] was “inactive” each time.

On to `C=CCc1cccc(C=NNC(=O)CN2CCN(Cc3ccccc3)CC2)c1O`, for which the Potency result in experiment [1], in [2] and in [3] was “inactive” each time.

As for `CCCCCC(O)CCCC(=O)O` (stereo not given), the Potency result in experiment [1], in experiment [2] and in [3] was “inactive” each time.

For `O=c1[nH]c(=S)[nH]c(-c2ccccc2)c1Cc1c(O)ccc2ccccc12`, the Potency entry in experiment [1] and in experiment [2] was “inactive” in each case.

In the case of `O=C1OC(=O)C2C3CCC(O3)C12` (stereo not given), the Potency result in [1], in experiment [2] and in experiment [3] was “inactive” each time.

With `COc1ccc2c(c1)c(CC(=O)O)c(C)n2Cc1ccc(Cl)cc1`, the Potency result in experiment [1], in experiment [2] and in experiment [3] was “inactive” in each case.

For the molecule `CC(C)N(CCC(=O)c1ccc2ccccc2c1)Cc1ccccc1`, the Potency in [1] is 23.9 µM (active); in experiment [2], 355 nM (active) and 2.51 µM (active); in [13], 3.16 µM (active); in experiment [14], 0.0127 µM (active); in experiment [4] it was 0.251 µM (active); in [15] it was 0.283 µM (active). Besides, the Potency in experiment [16] was 0.0565 µM (active); in [17], 0.0449 µM (active); in [6], 8.33 µM (active); in experiment [7], 4.17 µM (active); in experiment [8], 2.09 µM (active); in experiment [9], 5.25 µM (active). The Potency in experiment [10] was 4.17 µM (active); in experiment [11] it was 6.61 µM (active); in experiment [12], 7.42 µM (active).

Take `CSc1ccc2c(c1)N(CCC1CCCCN1C)c1ccccc1S2` (stereo not given): the Potency result in experiment [1], in [2] and in experiment [3] was “inactive” in each case.
